Test results as given in PubChem BioAssay (EPA / NIEHS).
Records with an inconclusive call do not appear. The source made the active and inactive calls. How the source made its calls, unless noted: active means hit-call score of the fitted dose curve at least 0.9, where 1 is the maximum; inconclusive means response in the unintended direction; inactive means score below 0.9.

Key:
[1] = ATG_TCF_b_cat_CIS: Attagene CIS-FACTORIAL HepG2 Assay for human T-Cell-Factor with beta-catenin (TCF/b-cat) (AID 2282965; active means hit-call score of the fitted dose curve at least 0.9, where 1 is the maximum; inactive means score below 0.9); settings: HepG2 TCF/beta-catenin cis-reporter transcription, actives raise or lower the signal
Summary of the method: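 Measured: reporter mRNA in HepG2 transiently transfected with cis-promoter reporter units, 24 h after chemical addition. Fitting was bidirectional, DMSO as negative control.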

[2] = ATG_VDRE_CIS: Attagene CIS-FACTORIAL HepG2 Assay for human Vitamin D Receptor Element (VDRE) (AID 2282968; active means hit-call score of the fitted dose curve at least 0.9, where 1 is the maximum; inactive means score below 0.9); settings: HepG2 VDRE cis-reporter transcription, actives raise or lower the signal
Summary of the method: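 Readout is VDRE-driven reporter mRNA reflecting endogenous factor activity in human HepG2 cells, sampled 24 h post-dose. Quantification used labelled RT-PCR products separated by capillary electrophoresis; bidirectional analysis relative to DMSO.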

[3] = target: Estrogen receptor (Homo sapiens) (UniProt P03372); experiment: ATG_ERa_TRANS: Attagene TRANS-FACTORIAL HepG2 Assay for human Estrogen Receptor alpha (ERa) (AID 2282970); settings: HepG2 Attagene TRANS ERa GAL4 reporter, mRNA
Sequence of Estrogen receptor (Homo sapiens) (P03372 whole entry, looked up, the tested form may be a part): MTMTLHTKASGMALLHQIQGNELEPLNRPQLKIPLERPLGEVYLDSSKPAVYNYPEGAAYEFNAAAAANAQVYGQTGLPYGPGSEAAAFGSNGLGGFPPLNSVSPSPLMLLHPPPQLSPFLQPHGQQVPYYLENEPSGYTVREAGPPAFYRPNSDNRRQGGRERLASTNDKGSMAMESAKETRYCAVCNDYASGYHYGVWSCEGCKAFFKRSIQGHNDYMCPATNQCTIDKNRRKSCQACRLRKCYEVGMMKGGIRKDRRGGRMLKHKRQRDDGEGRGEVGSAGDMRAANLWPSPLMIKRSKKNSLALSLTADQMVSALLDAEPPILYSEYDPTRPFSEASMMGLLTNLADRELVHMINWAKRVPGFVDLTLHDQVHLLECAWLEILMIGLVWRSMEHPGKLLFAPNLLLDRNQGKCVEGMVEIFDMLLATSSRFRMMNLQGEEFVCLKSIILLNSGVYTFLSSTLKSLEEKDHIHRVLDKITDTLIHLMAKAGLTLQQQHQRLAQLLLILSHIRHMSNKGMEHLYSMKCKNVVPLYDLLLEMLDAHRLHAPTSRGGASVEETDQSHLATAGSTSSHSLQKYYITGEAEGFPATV
Summary of the method: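 Reporter mRNA induction after 24 hours, detected by fluorescent RT-PCR and capillary electrophoresis, gives the read-out. Cells are HepG2 transiently transfected with GAL4-UAS reporter transcription units responding to chimeric NR-Gal4. Activity is taken as gain of signal over DMSO baseline.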

[4] = target: X-box-binding protein 1 (Homo sapiens) (UniProt P17861); experiment: ATG_Xbp1_CIS: Attagene CIS-FACTORIAL HepG2 Assay for human X-box Binding Protein 1 (XBP1) (AID 2282972; active means hit-call score of the fitted dose curve at least 0.9, where 1 is the maximum; inactive means score below 0.9); settings: HepG2 XBP1 cis-element reporter, Attagene multiplex; actives raise or lower the signal
Summary of the method: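 Reporter transcripts were quantified by RT-PCR with fluorescent primer extension and capillary electrophoresis after 24 h chemical exposure. Cells: transiently transfected HepG2 carrying cis-regulated reporter constructs; data fitted bidirectionally relative to DMSO.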

[5] = ATG_GAL4_TRANS: Attagene TRANS-FACTORIAL HepG2 Assay for GAL4 (Internal Marker) (AID 2282976); settings: HepG2 Attagene TRANS GAL4 internal marker reporter
Summary of the method: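 RT-PCR/capillary electrophoresis readout of reporter mRNA. HepG2, transient MRTU transfection (GAL4-UAS reporters), 24 h compound exposure. Background-control endpoint, positive direction vs DMSO baseline.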

[6] = target: Bile acid receptor (Homo sapiens) (UniProt Q96RI1); experiment: ATG_FXR_TRANS: Attagene TRANS-FACTORIAL HepG2 Assay for Farnesoid X Receptor (FXR) (AID 2282979); settings: HepG2 Attagene TRANS FXR-GAL4 reporter transcription;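 further: hits raise reporter mRNA above DMSO so AC50 marks FXR activation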
Sequence of Bile acid receptor (Homo sapiens) (Q96RI1 whole entry, looked up, the tested form may be a part): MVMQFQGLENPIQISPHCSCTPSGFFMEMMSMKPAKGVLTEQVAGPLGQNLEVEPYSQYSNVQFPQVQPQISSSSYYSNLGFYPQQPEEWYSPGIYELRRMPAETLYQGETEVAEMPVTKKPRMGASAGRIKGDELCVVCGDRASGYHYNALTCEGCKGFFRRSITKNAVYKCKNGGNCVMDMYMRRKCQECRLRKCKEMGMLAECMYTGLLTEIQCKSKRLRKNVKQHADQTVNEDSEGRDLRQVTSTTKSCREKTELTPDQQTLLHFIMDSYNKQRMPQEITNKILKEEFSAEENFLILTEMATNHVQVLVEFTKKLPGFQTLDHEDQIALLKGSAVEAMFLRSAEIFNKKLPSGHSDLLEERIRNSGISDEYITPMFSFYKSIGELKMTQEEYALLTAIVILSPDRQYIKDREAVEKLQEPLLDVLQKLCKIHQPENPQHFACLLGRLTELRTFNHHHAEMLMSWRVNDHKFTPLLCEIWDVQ
Summary of the method: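 Read-out: fluorescent reporter transcripts quantified by capillary electrophoresis after RT-PCR of total RNA. Source cells were HepG2 transiently carrying chimeric NR-GAL4 plus GAL4-UAS reporter units, dosed 24 h. Activity fitted upward relative to DMSO baseline.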

[7] = target: Oxysterols receptor LXR-alpha (Homo sapiens) (UniProt Q13133); experiment: ATG_LXRa_TRANS: Attagene TRANS-FACTORIAL HepG2 Assay for human Liver X Receptor alpha (LXRa) (AID 2282980); settings: HepG2 Attagene TRANS reporter, LXRa transactivation
Summary of the method: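 Read-out: reporter transcript levels by RT-PCR plus capillary electrophoresis, fluorescence intensity. Transiently transfected HepG2, exogenous NR-GAL4 chimera, GAL4-UAS reporters; 24 h compound exposure. Activity = increase over DMSO negative control.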

[8] = target: Hepatocyte nuclear factor 4-alpha (Homo sapiens) (UniProt P41235); experiment: ATG_HNF4a_TRANS: Attagene TRANS-FACTORIAL HepG2 Assay for human Hepatocyte Nuclear Factor 4 alpha (HNF4a) (AID 2282982); settings: HepG2 HNF4a transactivation reporter, mRNA readout
Sequence of Hepatocyte nuclear factor 4-alpha (Homo sapiens) (P41235 whole entry, looked up, the tested form may be a part): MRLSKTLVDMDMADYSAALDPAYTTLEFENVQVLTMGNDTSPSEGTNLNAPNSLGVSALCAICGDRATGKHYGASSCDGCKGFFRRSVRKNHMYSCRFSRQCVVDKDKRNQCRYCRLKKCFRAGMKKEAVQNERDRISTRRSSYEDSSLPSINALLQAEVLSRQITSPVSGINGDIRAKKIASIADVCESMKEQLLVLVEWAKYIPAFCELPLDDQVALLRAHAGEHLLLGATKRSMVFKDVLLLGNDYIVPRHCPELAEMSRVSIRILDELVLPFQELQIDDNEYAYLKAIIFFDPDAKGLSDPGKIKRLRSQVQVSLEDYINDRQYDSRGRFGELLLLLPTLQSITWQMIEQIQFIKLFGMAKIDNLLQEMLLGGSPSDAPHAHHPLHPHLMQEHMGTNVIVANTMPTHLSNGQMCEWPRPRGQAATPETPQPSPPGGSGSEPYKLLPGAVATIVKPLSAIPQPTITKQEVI
Summary of the method: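 Activity of an exogenous HNF4a–Gal4 fusion scored as induced GAL4-UAS reporter transcripts after 24 h chemical exposure of transfected human HepG2 cells. Read-out via RT-PCR with 6-FAM labelling and capillary electrophoresis; rise over DMSO baseline.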

[9] = target: Transcriptional activator Myb (Homo sapiens) (UniProt P10242); experiment: ATG_Myb_CIS: Attagene CIS-FACTORIAL HepG2 Assay for human Myeloblastosis (Myb) Proto-Oncogene Transcription Factor (AID 2282986; active means hit-call score of the fitted dose curve at least 0.9, where 1 is the maximum; inactive means score below 0.9); settings: HepG2 Attagene CIS-FACTORIAL Myb reporter transcription; actives raise or lower the signal
Sequence of Transcriptional activator Myb (Homo sapiens) (P10242 whole entry, looked up): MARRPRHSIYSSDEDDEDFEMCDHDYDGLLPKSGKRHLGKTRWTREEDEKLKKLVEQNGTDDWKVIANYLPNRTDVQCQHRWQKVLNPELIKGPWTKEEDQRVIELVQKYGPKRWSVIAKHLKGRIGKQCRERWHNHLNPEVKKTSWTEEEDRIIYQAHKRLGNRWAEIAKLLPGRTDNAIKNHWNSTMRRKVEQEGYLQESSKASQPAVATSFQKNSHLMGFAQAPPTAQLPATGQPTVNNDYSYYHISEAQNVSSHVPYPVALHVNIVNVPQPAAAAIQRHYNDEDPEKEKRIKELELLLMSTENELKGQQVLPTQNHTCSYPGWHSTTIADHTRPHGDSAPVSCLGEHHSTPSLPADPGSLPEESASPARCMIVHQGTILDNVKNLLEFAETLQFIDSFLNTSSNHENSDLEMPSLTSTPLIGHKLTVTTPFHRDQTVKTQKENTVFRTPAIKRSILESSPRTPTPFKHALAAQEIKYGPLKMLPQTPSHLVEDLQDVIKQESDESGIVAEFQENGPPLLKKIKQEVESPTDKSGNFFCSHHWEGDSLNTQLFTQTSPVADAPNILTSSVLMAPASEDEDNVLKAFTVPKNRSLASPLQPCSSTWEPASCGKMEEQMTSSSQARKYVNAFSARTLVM
Summary of the method: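 Multiplexed cis-reporter system in HepG2: transient transfection, 24 h treatment, mRNA readout by RT-PCR and capillary electrophoresis. Both increases and decreases are scored versus DMSO negative control.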

[10] = target: Nuclear receptor subfamily 1 group I member 3 (Homo sapiens) (UniProt Q14994); experiment: ATG_CAR_TRANS: Attagene TRANS-FACTORIAL HepG2 Assay for human Constitutive Androstane Receptor (CAR) (AID 2282969); settings: HepG2 Attagene TRANS-FACTORIAL CAR reporter;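 further: activators raise reporter mRNA above DMSO so AC50 marks induction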
Sequence of Nuclear receptor subfamily 1 group I member 3 (Homo sapiens) (Q14994 whole entry, looked up, the tested form may be a part): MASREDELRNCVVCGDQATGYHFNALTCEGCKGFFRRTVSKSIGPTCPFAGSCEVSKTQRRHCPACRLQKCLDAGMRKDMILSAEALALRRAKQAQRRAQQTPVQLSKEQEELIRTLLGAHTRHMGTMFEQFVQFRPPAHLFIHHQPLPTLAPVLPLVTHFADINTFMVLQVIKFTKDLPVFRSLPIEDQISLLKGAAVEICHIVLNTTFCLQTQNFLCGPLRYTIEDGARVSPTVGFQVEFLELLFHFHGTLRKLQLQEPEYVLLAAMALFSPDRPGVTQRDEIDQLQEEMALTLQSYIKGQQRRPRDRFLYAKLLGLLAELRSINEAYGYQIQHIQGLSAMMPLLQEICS
Summary of the method: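 Signal is reporter mRNA induction relative to DMSO, measured 24 h after dosing by RT-PCR with fluorescent primer extension and capillary electrophoresis. Human HepG2 liver cells carried transiently transfected chimeric NR-Gal4/GAL4-UAS reporter constructs.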

[11] = target: Glucocorticoid receptor (Homo sapiens) (UniProt P04150); experiment: ATG_GR_TRANS: Attagene TRANS-FACTORIAL HepG2 Assay for human Glucocorticoid Receptor (GR) (AID 2282978); settings: HepG2 Attagene TRANS GR reporter, mRNA transcription;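 further: activators score as hits since higher reporter transcript over DMSO is fitted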
Sequence of Glucocorticoid receptor (Homo sapiens) (P04150 whole entry, looked up, the tested form may be a part): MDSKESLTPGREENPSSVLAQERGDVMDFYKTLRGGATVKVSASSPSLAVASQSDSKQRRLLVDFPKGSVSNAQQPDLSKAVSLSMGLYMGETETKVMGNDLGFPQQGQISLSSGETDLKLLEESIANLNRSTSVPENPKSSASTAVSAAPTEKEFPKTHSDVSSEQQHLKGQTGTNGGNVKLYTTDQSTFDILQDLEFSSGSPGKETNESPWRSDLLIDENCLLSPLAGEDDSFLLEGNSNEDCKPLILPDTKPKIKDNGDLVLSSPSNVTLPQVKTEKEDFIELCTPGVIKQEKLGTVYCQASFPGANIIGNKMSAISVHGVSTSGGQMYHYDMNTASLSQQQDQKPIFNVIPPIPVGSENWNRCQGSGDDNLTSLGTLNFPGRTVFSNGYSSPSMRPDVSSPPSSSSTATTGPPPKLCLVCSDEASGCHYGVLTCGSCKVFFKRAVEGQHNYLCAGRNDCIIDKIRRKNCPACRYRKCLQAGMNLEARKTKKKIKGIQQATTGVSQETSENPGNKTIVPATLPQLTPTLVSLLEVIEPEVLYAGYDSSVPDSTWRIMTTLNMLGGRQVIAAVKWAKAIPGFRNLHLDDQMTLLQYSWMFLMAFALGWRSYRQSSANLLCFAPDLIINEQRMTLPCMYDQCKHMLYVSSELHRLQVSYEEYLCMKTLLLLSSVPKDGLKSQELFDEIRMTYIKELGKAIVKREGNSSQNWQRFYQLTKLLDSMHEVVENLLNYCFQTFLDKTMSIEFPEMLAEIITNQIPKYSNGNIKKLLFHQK
Summary of the method: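 HepG2 transient transfection, multiple reporter units, GAL4-UAS under NR-GAL4 chimera control. 24 h treatment. Reporter mRNA by RT-PCR/CE fluorescence, DMSO as negative control.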

[12] = ATG_TGFb_CIS: Attagene CIS-FACTORIAL HepG2 Assay for human Transforming Growth Factor (TGF) (AID 2282967; active means hit-call score of the fitted dose curve at least 0.9, where 1 is the maximum; inactive means score below 0.9); settings: HepG2 Attagene CIS TGFb reporter, mRNA transcription; actives raise or lower the signal
Summary of the method: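 Endogenous TGFB1-linked transcription factor activity read as reporter mRNA via RT-PCR and capillary electrophoresis, 24 h after dosing transiently transfected HepG2 cells. Gain or loss of signal fitted relative to DMSO.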

[13] = target: Steroid hormone receptor ERR1 (Homo sapiens) (UniProt P11474); experiment: ATG_ERRa_TRANS: Attagene TRANS-FACTORIAL HepG2 Assay for human Estrogen-Related Receptor alpha (ERRa) (AID 2282971); settings: HepG2 Attagene TRANS reporter, ERRa transactivation
Sequence of Steroid hormone receptor ERR1 (Homo sapiens) (P11474 whole entry, looked up, the tested form may be a part): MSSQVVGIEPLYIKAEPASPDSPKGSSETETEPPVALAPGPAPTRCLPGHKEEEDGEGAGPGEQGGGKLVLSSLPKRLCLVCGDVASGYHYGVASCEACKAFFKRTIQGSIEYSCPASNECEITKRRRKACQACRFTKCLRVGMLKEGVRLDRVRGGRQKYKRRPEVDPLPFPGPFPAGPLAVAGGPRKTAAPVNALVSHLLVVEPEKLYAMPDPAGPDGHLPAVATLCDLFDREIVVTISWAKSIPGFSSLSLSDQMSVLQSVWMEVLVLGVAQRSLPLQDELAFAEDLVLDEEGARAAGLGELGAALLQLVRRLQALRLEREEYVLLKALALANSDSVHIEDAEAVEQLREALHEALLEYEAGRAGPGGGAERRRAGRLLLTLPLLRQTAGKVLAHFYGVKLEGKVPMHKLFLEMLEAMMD
Summary of the method: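 Transfected HepG2, 24 h dosing, ERRa-Gal4 chimera driving GAL4-UAS reporter. Readout: reporter mRNA via RT-PCR plus capillary electrophoresis (fluorescence). Positive direction vs DMSO control.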

[14] = target: Oxysterols receptor LXR-beta (Homo sapiens) (UniProt P55055); experiment: ATG_LXRb_TRANS: Attagene TRANS-FACTORIAL HepG2 Assay for human Liver X Receptor beta (LXRb) (AID 2282981); settings: HepG2 Attagene TRANS GAL4-LXRb reporter, mRNA
Sequence of Oxysterols receptor LXR-beta (Homo sapiens) (P55055 whole entry, looked up, the tested form may be a part): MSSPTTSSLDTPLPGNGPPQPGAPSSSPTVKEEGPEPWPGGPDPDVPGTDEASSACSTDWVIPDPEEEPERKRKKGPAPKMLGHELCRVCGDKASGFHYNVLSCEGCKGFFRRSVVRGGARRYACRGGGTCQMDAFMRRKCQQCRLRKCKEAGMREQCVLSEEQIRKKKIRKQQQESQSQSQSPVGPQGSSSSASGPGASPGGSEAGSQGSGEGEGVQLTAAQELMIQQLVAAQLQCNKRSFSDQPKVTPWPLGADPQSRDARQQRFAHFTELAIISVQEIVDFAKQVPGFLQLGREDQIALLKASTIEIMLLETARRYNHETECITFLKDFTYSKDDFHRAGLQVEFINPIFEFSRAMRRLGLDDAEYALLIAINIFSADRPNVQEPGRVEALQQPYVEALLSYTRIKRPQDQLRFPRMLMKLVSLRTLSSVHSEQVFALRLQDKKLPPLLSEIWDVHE
Summary of the method: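 After 24 h chemical treatment of transfected HepG2 cells carrying exogenous NR-Gal4 chimeras, reporter mRNA was quantified by fluorescent RT-PCR and capillary electrophoresis; activity taken as increase over DMSO controls.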

[15] = ATG_M_06_TRANS: Attagene TRANS-FACTORIAL HepG2 Assay for M06 Transcription Factor (Internal Marker) (AID 2282983); settings: HepG2 Attagene TRANS M06 internal marker reporter
Summary of the method: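 Read-out: fluorescent reporter cDNA fragments resolved by capillary electrophoresis after RT-PCR and HpaI cut. Source cells were HepG2 carrying transfected multi-reporter GAL4 constructs, dosed 24 h. Increase over DMSO control analysed.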

[16] = ATG_M_32_TRANS: Attagene TRANS-FACTORIAL HepG2 Assay for M32 Transcription Factor (Internal Marker) (AID 2282984); settings: HepG2 Attagene TRANS M32 internal marker reporter;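 further: transcript level of a background control reporter unit measured by RT-PCR and capillary electrophoresis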
Summary of the method: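 Internal background reporter in transfected HepG2: after 24 h chemical exposure, RNA reverse-transcribed, reporter cDNA amplified, fluorescently labelled and HpaI-cut, then sized by capillary electrophoresis. Gain of signal fitted against DMSO control.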

[17] = ATG_M_19_TRANS: Attagene TRANS-FACTORIAL HepG2 Assay for M19 Transcription Factor (Internal Marker) (AID 2282974); settings: HepG2 Attagene TRANS-FACTORIAL M19 internal marker reporter
Summary of the method: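 Gain-of-signal in reporter mRNA, relative to DMSO, was scored from capillary electrophoresis fluorescence. HepG2 cells carried transiently transfected multiple reporter transcription units and were incubated with test chemicals for 24 h.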

[18] = target: Estrogen-related receptor gamma (Homo sapiens) (UniProt P62508); experiment: ATG_ERRg_TRANS: Attagene TRANS-FACTORIAL HepG2 Assay for human Estrogen-Related Receptor gamma (ERRg) (AID 2282977); settings: HepG2 Attagene TRANS reporter, ERRg transactivation;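 further: hits increase reporter signal over DMSO so potencies reflect activators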
Summary of the method: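 Induction of reporter transcripts through a chimeric NR-Gal4 protein is quantified in transfected human HepG2 liver cells after 24 h chemical exposure, using RT-PCR with capillary electrophoresis detection and DMSO as baseline.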

[19] = target: Nuclear receptor subfamily 4 group A member 2 (Homo sapiens) (UniProt P43354); experiment: ATG_NURR1_TRANS: Attagene TRANS-FACTORIAL HepG2 Assay for human Nuclear Receptor Related Protein 1 (NURR1) (AID 2282985); settings: HepG2 Attagene TRANS reporter, mRNA readout
Sequence of Nuclear receptor subfamily 4 group A member 2 (Homo sapiens) (P43354 whole entry, looked up, the tested form may be a part): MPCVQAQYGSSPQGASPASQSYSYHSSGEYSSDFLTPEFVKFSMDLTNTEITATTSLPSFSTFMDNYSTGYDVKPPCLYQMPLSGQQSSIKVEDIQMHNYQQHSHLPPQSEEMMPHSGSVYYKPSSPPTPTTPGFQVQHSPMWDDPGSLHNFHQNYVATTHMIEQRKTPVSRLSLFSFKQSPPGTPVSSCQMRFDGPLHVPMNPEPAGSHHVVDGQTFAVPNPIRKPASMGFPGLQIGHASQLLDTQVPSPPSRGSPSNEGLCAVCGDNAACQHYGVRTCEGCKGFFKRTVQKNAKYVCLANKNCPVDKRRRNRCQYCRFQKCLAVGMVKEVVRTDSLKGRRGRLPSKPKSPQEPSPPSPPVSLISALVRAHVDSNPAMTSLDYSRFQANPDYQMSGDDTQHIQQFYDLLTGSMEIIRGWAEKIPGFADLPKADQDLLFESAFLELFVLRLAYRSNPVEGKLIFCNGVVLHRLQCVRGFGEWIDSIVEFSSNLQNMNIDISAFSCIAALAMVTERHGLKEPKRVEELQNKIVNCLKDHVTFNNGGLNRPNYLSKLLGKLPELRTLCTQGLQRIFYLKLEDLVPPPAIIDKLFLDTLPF
Summary of the method: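 Reporter transcript induction, measured by RT-PCR with fluorescent labelling, HpaI digestion and capillary electrophoresis, after 24 hr dosing of human HepG2 cells transiently expressing an exogenous NR-Gal4 fusion with GAL4-UAS-driven reporters; DMSO as baseline.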

Measured: AC50

O=C1OC(=O)c2ccc3c4c(ccc1c24)C(=O)OC3=O
inactive: [1] | [2] | [3] | [4] | [5] | [6] | [7] | [8] | [9]

Cc1cnccn1
inactive: [1] | [2] | [10] | [4] | [5] | [11] | [7] | [8] | [9]

FC(F)(F)C(F)(F)C(F)(F)C(F)(F)C(F)(F)C(F)(F)C(F)(F)CCI
active: [3] 24.5 µM
not listed: [4] | [9] | [10] | [17] | [18] | [19]
inactive: all other assays above

O=S(=O)(O)CCC(F)(F)C(F)(F)C(F)(F)C(F)(F)F
inactive: [1] | [12] | [2] | [13] | [17] | [11] | [14]

CC(=O)CCC(C)C
inactive: [1] | [12] | [10] | [3] | [11] | [14] | [9]

O=S(=O)(OCC(F)(F)F)C(F)(F)C(F)(F)C(F)(F)C(F)(F)F
active: [1] 104 µM | [19] 65.2 µM
not listed: [3] | [9] | [14]
inactive: all other assays above

CC(=O)c1ccccc1N
inactive: [1] | [12] | [2] | [4] | [5] | [11] | [8] | [15] | [9]

OCCCC(F)(F)C(F)(F)C(F)(F)C(F)(F)C(F)(F)C(F)(F)C(F)(F)C(F)(F)F
active: [1] 28.9 µM | [3] 10.9 µM | [19] 7.38 µM
not listed: [5] | [10] | [17]
inactive: all other assays above

Oc1ccc(C2(c3ccc(O)c(C4CCCCC4)c3)CCCCC2)cc1C1CCCCC1
inactive: [12] | [3] | [5] | [11] | [6] | [8] | [15] | [16]
active: [1] 33.4 µM | [2] 619 nM | [4] 6.08 µM | [9] 51.3 µM

CN(C)C(C)(C)CO
not listed: [10] | [13] | [16] | [17] | [18]
inactive: all other assays above

C=CCOC(=O)CC(C)C
not listed: [7] | [8] | [10] | [12] | [13] | [15] | [18] | [19]
inactive: all other assays above

CC1CCCCC1
not listed: [3] | [8] | [9] | [13] | [17] | [18] | [19]
inactive: all other assays above

C=CC(=O)OCCC(F)(F)C(F)(F)C(F)(F)C(F)(F)F
not listed: [3] | [7] | [8] | [10] | [14] | [17] | [18]
inactive: all other assays above

OCC(F)(F)C(F)(F)C(F)(F)CO
not listed: [6] | [7] | [8] | [10] | [14] | [16] | [17] | [18]
inactive: all other assays above
